Laboratory results from PubChem BioAssay AID598 (SRMLSC, 2007).
Screen size: about 85,000 compounds; about 5,100 (6%) were called active. The sample holds actives, similar compounds and a random draw of the others, so the mix is not that of the screen. A number with no mark means an inactive call.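 How the source made its calls: active means viability at or below 40%; inactive means viability above 40%.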

Assay: proliferation blockers of H69AR lung cancer cells, primary screen, cell-based, human, 86K library (AID 598);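 further: multidrug resistant small cell line overexpressing MRP-1 efflux transporter; 100% = mean luminescence of untreated control wells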
Settings: H69AR lung tumor viability, ATP luminescence, 72 h; at 10 µM; hits give low values

Row | Compound | viability
1 | Cc1c(NC(=O)c2coc(=O)c(Br)c2)c(=O)n(-c2ccccc2)n1C | 2.66% (active)
2 | CCc1cccc(C)c1N(C(=O)Cn1c(CO)nc2ccccc21)C(C)COC (stereo unspecified) | 71%
3 | CCOC(=O)C1=C(O)CSC1=Nc1cccc(Cl)c1 | 91.2%
4 | NC(=O)c1ncc(C(F)(F)F)cc1Oc1ccc(F)cc1 | 102%
5 | Cc1cc2nc(SCCN3CCOCC3)[nH]c2cc1C | 109%
6 | c1ccc(-n2ncc3c2ncn2c(C4CCCCC4)nnc32)cc1 | 105%
7 | N#Cc1c(NC(=O)CSc2nc3ccccc3c(=O)n2Cc2ccco2)sc2c1CCCC2 | 3.86% (active)
8 | Cc1nnc(NC(=O)CSc2nccn2-c2cccc(C)c2C)s1 | 29.5% (active)
9 | Cc1cccc(-n2nc3c(c2NC(=O)c2ccc(Br)o2)CSC3)c1C | 59.7%
10 | c1ccc(-c2noc(-c3cccs3)n2)nc1 | 70.6%
11 | C=C(C)COc1ccc(-c2n[nH]c(C)c2-c2ccccc2)c(O)c1 | 95.5%
12 | Cc1cc(NC(=O)c2cc(-c3cccs3)on2)nn1Cc1ccc(Cl)cc1 | 26.1% (active)
13 | Clc1cccc(-c2nc3nc4ccccc4nc3n2Cc2ccco2)c1 | 34.4% (active)
14 | O=C(c1cccc(C(=O)N2CCN(c3ccc(F)cc3)CC2)c1)N1CCN(c2ccc(F)cc2)CC1 | 70.1%
15 | O=C(CSCc1ccc(Cl)cc1)N1CCCCC1 | 93.6%
16 | O=C(CC12CC3CC(CC(C3)C1)C2)Nc1ccc2c(c1)COC2=O | 90.9%
17 | COc1ccc(-n2nnnc2SCc2nc(N)nc(N3CCOCC3)n2)cc1 | 94.2%
18 | CCCCCCC12CCC(C(=O)O)(CC1)CC2 | 79.3%
19 | Cn1c2c(c(=O)n(C)c1=O)C(c1cccc([N+](=O)[O-])c1)Nc1ccccc1O2 (stereo unspecified) | 88.5%
20 | COc1ccc(C2CC(c3ccc(C)cc3)Nc3ncnn32)cc1 (stereo unspecified) | 91.5%
21 | CCCn1c(=O)c2ccccc2n2c(SCC(=O)/C(C#N)=C(\C)N)nnc12 | 79.8%
22 | CCOc1ccc2nc(NC(=O)CSc3nc4c(c(=O)n(C)c(=O)n4C)n3CC)sc2c1 | 14.9% (active)

Row | Compound | viability
23 | CC(=O)C1=C(C)NC(=O)NC1c1cc(Br)ccc1OCC#N (stereo unspecified) | 97.1%
24 | Cc1nnc(SC(C)C(=O)Nc2ccc(S(=O)(=O)NC3CCCCC3)cc2)s1 (stereo unspecified) | 90.2%
25 | COc1ccccc1NC(=O)/C=C/C(N)=O | 2.11% (active)
26 | CC(C)(C)c1ccc(OC2=CS(=O)(=O)c3ccccc32)cc1 | 88%
27 | Cn1c(COc2ccc(Cl)cc2)nc2ccccc2c1=O | 77.5%
28 | CCN1C(=O)C(CC(=O)Nc2cc(C)ccc2C)SC1=Nc1ccc(S(N)(=O)=O)cc1 (stereo unspecified) | 97.3%
29 | O=C(COC(=O)c1ccc2c(c1)OCCO2)NCc1ccccc1 | 92.1%
30 | COc1ccc2oc(C)c(NC(C)=O)c2c1 | 97.4%
31 | CCOc1ccc(NC(=O)c2ccccc2NS(C)(=O)=O)cc1 | 94.1%
32 | COc1cc(NS(=O)(=O)c2ccc(NC(C)=O)cc2)cc(OC)c1 | 90.3%
33 | COc1ccc(OC)c(-n2nnnc2SCC(=O)Nc2cc(C)ccc2OC)c1 | 75.6%
34 | Cc1cccc(-n2ncc3c(N4CCc5ccccc54)ncnc32)c1 | 33.3% (active)
35 | COc1ccc(NC(=O)C2C3C=CC(C3)C2C(=O)NCc2ccccn2)c(OC)c1 (stereo unspecified) | 93.1%
36 | N#C/C(=C(\O)CCl)c1nnc2n1CCCCC2 | 26.2% (active)
37 | CC1Cc2ccccc2N1C(=O)c1cc2sccc2n1Cc1ccccc1 (stereo unspecified) | 90.3%
38 | CCCCOC(=O)Cn1c(=O)n(CC(=O)OCCCC)c2cc(C)ccc21 | 99.5%
39 | O=C(CCCn1c(SCC(=O)c2ccccc2)nc2ccccc2c1=O)NCC1CCCO1 (stereo unspecified) | 76.5%
40 | CC(=O)N1CCCc2cc(S(=O)(=O)CCC(=O)N3CCN(c4ccccc4)CC3)ccc21 | 86.6%
41 | O=C(NCc1ccco1)c1ccc(Cn2c(=O)c3sccc3n(Cc3ccc(F)cc3)c2=O)cc1 | 82.3%
42 | O=C(OCc1nnc(-c2ccccc2)o1)c1ccc2c(c1)C(=O)N(CCc1ccccc1)C2=O | 33.8% (active)
43 | S=C1NC(c2ccccc2)=NCN1c1ccc(Br)cc1 | 88.9%
44 | COc1ccccc1C(=O)n1nc(-c2ccccc2)nc1N | 90.3%

Row | Compound | viability
45 | COc1ccc(CNc2ccc3c(c2)CCC3)cc1OC | 104%
46 | O=C(CSc1nnnn1-c1ccccc1)NCc1ccco1 | 80%
47 | CC1(C)NC(=O)N(CCCCSc2ccc(Cl)cc2)C1=O | 79%
48 | COCCOC(=O)C1=C(C)NC(=O)CC1c1cc2c(cc1Br)OCO2 (stereo unspecified) | 97.1%
49 | COc1ccc(C2C(C(=O)N3CCN(c4ccc(OC)cc4)CC3)c3ccccc3C(=O)N2C)cc1 (stereo unspecified) | 32.2% (active)
50 | COc1ccc(/C=C/C(=O)Nc2c(C)nn(C)c2C)cc1COc1ccc(Br)cc1 | 57.5%
51 | CCC(c1nnnn1Cc1ccco1)N(Cc1cc2cc(OC)ccc2[nH]c1=O)C1CCCCC1 (stereo unspecified) | 76.8%
52 | O=c1c2ccccc2nnn1CSc1nc2sc3c(c2c(=O)n1CC1CCCO1)CCC3 (stereo unspecified) | 54.9%
53 | CCCCNC(=O)C1CCCN(S(=O)(=O)c2ccc(S(=O)(=O)NCC(C)C)cc2)C1 (stereo unspecified) | 90.8%
54 | COCc1[nH][nH]c(=O)c1C=Nc1ccc(F)cc1F | 96.8%
55 | O=C(c1cccc(F)c1)N1CCC(O)(c2cccnc2)CC1 | 88.1%
56 | CC(C)C(NC(=O)c1ccc(Cl)cc1)C(=O)O (stereo unspecified) | 111%
57 | CC(=O)NC1=NN(C(C)=O)C(C)(c2ccc(Cl)s2)S1 (stereo unspecified) | 17.3% (active)
58 | CCOC(=O)C1CCN(C(c2cc3cc(C)cc(C)c3[nH]c2=O)c2nnnn2C2CCCCC2)CC1 (stereo unspecified) | 6.09% (active)
59 | COC(=O)c1cc(Cl)c(NC(=O)c2ccco2)cc1OC | 94%
60 | CCOc1ccc(CN(Cc2ccco2)S(=O)(=O)c2ccc(-n3cnnn3)c(OC)c2)cc1 | 66.6%
61 | COc1ccc(C(=O)Nc2ccc(CN3CCOCC3)cc2)cc1 | 98.4%
62 | CCOC(=O)CN1C(=O)C(=O)c2cc(C)ccc21 | 20.2% (active)
63 | COc1cc(OC)nc(NC(=O)CCl)n1 | 98.7%
64 | COc1ccc(C2(CNC(=O)C(c3ccccc3)c3ccccc3)CCOCC2)cc1OC | 74.8%
65 | CC(C)C(=O)NC(NC(=S)NC1CCS(=O)(=O)C1)C(Cl)(Cl)Cl (stereo unspecified) | 102%
66 | O=C(NCc1cccnc1)Nc1ccccc1F | 98.8%
